Test [1] concerns the target Glutathione peroxidase 1 (Homo sapiens) (UniProt P07203). Put plainly: Primary qHTS Assay for Inhibitors of Recombinant Selenoprotein Glutathione Peroxidase 1 (GPX1) (AID 1845191). For activity, negative = inhibition: % is set by controls: 0 for no effect and ±100 for the full control effect. Note: nearly all actives have a fitted effect of over 65% in size. The method, boiled down:
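GR-coupled assay: compounds preincubated 30 min at room temperature with GPX1, then reaction started with CHP; final 10 nM GPX1, 1 mM GSH, 0.5 mM CHP, 0.5 mM NADPH, 100 nM GR, 0.01% BSA, pH 7.5 Tris buffer. NADPH fluorescence (340/450 nm) read at 0 and 15 min.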
Background: Quantitative high-throughput screening tests each substance at several concentrations.

Test [2] deals with Phospholipid hydroperoxide glutathione peroxidase GPX4 (Homo sapiens) (UniProt P36969). Put plainly: Primary qHTS Assay for Inhibitors of Recombinant Selenoprotein Glutathione Peroxidase 4 (GPX4) (AID 1845192). For activity change, negative = inhibition: series mostly up to about 50 µM; % is set by controls: 0 for no effect and ±100 for the full control effect. Note: nearly all actives have a fitted effect of over 65% in size. The method, boiled down: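 GR-coupled assay: recombinant GPX4 preincubated 30 min with compound at room temperature; final 200 nM GPX4, 1 mM GSH, 0.5 mM cumene hydroperoxide, 0.5 mM NADPH, 100 nM GR, 0.01% BSA, pH 7.5 Tris. NADPH fluorescence (340/450 nm) read at 0 and 15 min.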

Test [3] deals with Luciferin 4-monooxygenase (Photinus pyralis) (UniProt P08659). Kind of test: Primary firefly luciferase (FLuc) qHTS assay for identification of artifact compounds. (AID 1845220).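 For activity change, negative = inhibition: series mostly up to about 54 µM; plate controls were DMSO vehicle for no effect and no enzyme for full effect.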 Note: nearly all actives have a fitted effect of over 60% in size. The procedure, abridged:
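D-luciferin and ATP (10 uM each, final) in Tris acetate buffer pH 7.6 were incubated with compounds for 15 min at room temperature. The reaction was started with 10 nM Photinus pyralis luciferase and luminescence read after 5 min. Percent inhibition was fitted to a 4-parameter Hill equation.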

A short description of test [4]: Primary fluorescence-based thiol-reactive (MSTI) qHTS assay for identification of artifact compounds. (AID 1845221).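 For activity change, negative = thiol reactive: series mostly up to about 54 µM; thiol-reactive compounds lower the probe fluorescence signal.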 Note: nearly all actives have a fitted effect of over 65% in size. Note: potency is the fitted concentration of half-maximal effect. The method, boiled down:
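In PBS pH 7.4 with 2% DMSO, each compound met 4 uM MSTI for one hour at ambient temperature, shielded from light, before fluorescence detection.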

Test [5] relates to Nanoluciferase (engineered Oplophorus gracilirostris luciferase). Put plainly: Primary Nanoluciferase (NLuc) qHTS assay for identification of artifact compounds. (AID 1845222).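 Note: series mostly up to about 54 µM; 0% = DMSO and -100% = no enzyme.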 The method, boiled down: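 Diluted conditioned medium from NLuc-expressing S16 cells treated with compounds for 15 min at room temperature, then Nano-Glo substrate added; luminescence read after 5 min. Percent inhibition versus no-enzyme and DMSO controls fitted to 4-parameter Hill equation.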

Test [6] in a line: Primary redox qHTS assay for identification of artifact compounds. (AID 1845223).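 Note: 0% = DMSO and 100% = reference compound.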 The method, boiled down:
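Amplex Red (25 uM) and HRP (250 mU/mL) in HBSS, with compounds for 15 min, then 250 uM DTT for 30 min, room temperature, dark. Fluorescence 525/598 nm read; normalized to DMSO and 10 uM DA3003; Hill fit.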

In test [7] the target is Cytochrome P450 3A4 (Homo sapiens) (UniProt P08684). Put plainly: qHTS for inhibitors of CYP3A4 against the NCATS DSHEA and TCM libraries (AID 1919971).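 Note: % is set by controls: 0 for no effect and ±100 for the full control effect; inhibition lowers luminescence from luciferin made by CYP3A4.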 The method, boiled down: (§1)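 Luminescent P450-Glo format: compounds preincubated 15 min with enzyme and luciferin substrate, reaction run 30-45 min after NADPH regeneration solution. Intraplate controls: ketoconazole for CYP3A4 and CYP2C19, sulfaphenazole for CYP2C9.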

The target in test [8] is Cytochrome P450 2D6 (Homo sapiens) (UniProt P10635). Kind of test: qHTS for inhibitors of CYP2D6 against the NCATS DSHEA and TCM libraries (AID 1919972). Note: % is set by controls: 0 for no effect and ±100 for the full control effect. The procedure, abridged:
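Luminescent P450-Glo read-out of CYP2D6 turnover of a luciferin substrate after NADPH-driven reaction of 30-45 min at room temperature. Compounds were first preincubated 15 min with enzyme at titrated concentrations; quinidine was the intraplate control.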

For test [9], the target named is Cytochrome P450 2C9 (Homo sapiens) (UniProt P11712). Kind of test: qHTS for inhibitors of CYP2C9 against the NCATS DSHEA and TCM libraries (AID 1919973).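 Note: luminogenic pro-luciferin CYP2C9 substrate turned into luciferin with NADPH regeneration; series mostly up to about 34 µM; % is set by controls: 0 for no effect and ±100 for the full control effect.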 The method, boiled down: as §1

Unmarked numbers belong to inactive results. Inconclusive results are not listed. Calls of active or inactive are those of the source. Calls come from the whole dose curve; as a rule, active = well fitted curve in the direction sought with a large enough effect; inconclusive = small, poorly fitted or top-dose-only effect, or another doubt; inactive = no such curve, though single readings can be large; an effect the other way counts as inactive or inconclusive.

Phospholipid hydroperoxide glutathione peroxidase GPX4 (Homo sapiens), sequence (P36969 whole entry, looked up): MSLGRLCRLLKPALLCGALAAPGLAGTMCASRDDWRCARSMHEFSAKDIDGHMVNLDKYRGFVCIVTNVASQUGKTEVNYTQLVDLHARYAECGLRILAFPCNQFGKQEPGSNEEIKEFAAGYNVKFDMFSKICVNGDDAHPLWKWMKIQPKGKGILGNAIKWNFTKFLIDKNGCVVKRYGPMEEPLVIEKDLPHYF
Cytochrome P450 2D6 (Homo sapiens), sequence (P10635 whole entry, looked up): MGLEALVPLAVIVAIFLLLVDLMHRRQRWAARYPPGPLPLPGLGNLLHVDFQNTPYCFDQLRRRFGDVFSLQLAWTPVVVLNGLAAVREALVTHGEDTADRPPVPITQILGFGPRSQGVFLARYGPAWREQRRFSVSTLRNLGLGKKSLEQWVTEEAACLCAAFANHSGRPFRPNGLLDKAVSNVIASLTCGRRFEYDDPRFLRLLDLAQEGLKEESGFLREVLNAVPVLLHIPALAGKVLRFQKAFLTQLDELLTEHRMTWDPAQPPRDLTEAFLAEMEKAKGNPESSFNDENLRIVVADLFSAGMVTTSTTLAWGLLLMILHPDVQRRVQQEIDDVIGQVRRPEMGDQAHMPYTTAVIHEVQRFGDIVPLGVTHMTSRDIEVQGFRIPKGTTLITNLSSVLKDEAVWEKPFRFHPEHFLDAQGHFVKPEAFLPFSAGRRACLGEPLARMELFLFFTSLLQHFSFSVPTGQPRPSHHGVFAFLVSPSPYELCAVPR
Glutathione peroxidase 1 (Homo sapiens), sequence (P07203 whole entry, looked up): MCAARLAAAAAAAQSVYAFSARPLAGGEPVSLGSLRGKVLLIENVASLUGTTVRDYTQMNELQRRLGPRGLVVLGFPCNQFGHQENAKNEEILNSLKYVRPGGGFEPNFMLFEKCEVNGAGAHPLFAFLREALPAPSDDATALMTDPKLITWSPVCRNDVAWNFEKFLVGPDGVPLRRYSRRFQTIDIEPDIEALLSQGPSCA
Cytochrome P450 2C9 (Homo sapiens), sequence (P11712 whole entry, looked up): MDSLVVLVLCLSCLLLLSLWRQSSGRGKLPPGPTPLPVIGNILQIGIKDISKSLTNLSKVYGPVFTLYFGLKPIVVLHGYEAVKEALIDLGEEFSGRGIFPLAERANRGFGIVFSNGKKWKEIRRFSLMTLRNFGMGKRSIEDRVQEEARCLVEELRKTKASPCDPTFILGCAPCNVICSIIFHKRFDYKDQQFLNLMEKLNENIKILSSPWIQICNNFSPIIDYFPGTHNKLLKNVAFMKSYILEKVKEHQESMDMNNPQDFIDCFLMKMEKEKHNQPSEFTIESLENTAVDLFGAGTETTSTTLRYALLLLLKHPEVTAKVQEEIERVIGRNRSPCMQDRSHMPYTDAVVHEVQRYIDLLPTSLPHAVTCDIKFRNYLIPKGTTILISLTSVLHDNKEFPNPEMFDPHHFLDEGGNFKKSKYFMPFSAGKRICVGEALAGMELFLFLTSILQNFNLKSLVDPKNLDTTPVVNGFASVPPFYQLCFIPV
Cytochrome P450 3A4 (Homo sapiens), sequence (P08684 whole entry, looked up): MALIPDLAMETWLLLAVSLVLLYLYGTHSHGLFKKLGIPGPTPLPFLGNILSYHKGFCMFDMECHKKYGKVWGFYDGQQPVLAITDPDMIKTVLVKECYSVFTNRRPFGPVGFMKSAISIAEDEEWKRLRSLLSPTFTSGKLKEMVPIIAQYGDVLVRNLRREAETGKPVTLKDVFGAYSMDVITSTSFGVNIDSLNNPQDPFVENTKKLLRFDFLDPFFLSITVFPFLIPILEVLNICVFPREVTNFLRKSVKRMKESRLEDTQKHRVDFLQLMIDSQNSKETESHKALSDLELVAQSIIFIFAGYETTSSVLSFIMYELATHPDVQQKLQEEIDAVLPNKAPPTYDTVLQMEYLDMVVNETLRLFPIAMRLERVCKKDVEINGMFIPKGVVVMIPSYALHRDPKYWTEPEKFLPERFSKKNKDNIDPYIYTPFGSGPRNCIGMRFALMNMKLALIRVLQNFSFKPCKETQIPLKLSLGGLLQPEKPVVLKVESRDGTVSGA

For `CC(=O)N[C@@H](CCCCN)C(=O)N(C)[C@@H](CC(C)C)C(=O)N[C@H](C(=O)N(C)[C@@H](Cc1ccccc1)C(=O)N[C@H](Cc1ccccc1)C(N)=O)C(C)C`, the figures for the activity, negative = inhibition in test [1] and in test [5] were 0.986% [at 4.49 µM] and 2.14% [at 6.45 µM], respectively. Moreover, the outcome in test [2] is “inactive [at 4.52 µM]”. Further, in [3], the activity change, negative = inhibition was 1.94% [at 6.45 µM]. Besides, the activity change, negative = thiol reactive in test [4] was 50.7% [at 6.41 µM]. For the same molecule, the redox activity (% of DA3003) in test [6] was -1.23% [at 6.41 µM].
Regarding `COc1cc(Br)c(S(=O)(=O)Nc2ccc(C(F)(F)F)c(O[C@@H]3CCN(C)C3)c2)cc1OC`, the Potency result in test [1], in [2], in test [3], in test [4] and in [6] was “inactive” each time.
Take `CCS(=O)(=O)N1CCN(c2ccc(Nc3ncc(C(N)=O)c(NC4CC4)n3)cc2)CC1`: the Potency result in [1], in [2], in [3], in [5] and in test [6] was “inactive” in each case. The Potency in [4] was 2.99 µM (active).
Regarding `CC(C)=CCC[C@](C)(O)[C@H]1CC[C@]2(C)[C@@H]1[C@H](O)CC1[C@@]3(C)CC[C@H](O)C(C)(C)[C@@H]3[C@@H](O[C@@H]3O[C@H](CO)[C@@H](O)[C@H](O)[C@H]3O[C@@H]3O[C@H](CO)[C@@H](O)[C@H](O)[C@H]3O)C[C@]12C` (some centres not stated), the Potency entry in test [1], in test [2], in test [3], in test [4], in [5] and in test [6] was “inactive” each time. Besides, the molecule was classed as inactive in [7], in test [8] and in test [9].
For `Cc1ccc(NC(=O)Nc2cc(C(F)(F)F)ccc2F)cc1Nc1ccc2c(c1)NC(=O)/C2=C\c1ccc[nH]1`, the Potency result in test [1], in test [2], in [3] and in test [6] was “inactive” throughout. In addition, the Potency in test [4] is 1.34 µM (active).
Consider `C[C@@H]1N[C@H]2N(C1=O)c1ccccc1[C@@]2(O)C[C@@H]1C(=O)N[C@@H](C)c2nc3ccccc3c(=O)n21`, for which the Potency entry in test [1], in test [2], in test [3], in [4], in test [5] and in test [6] was “inactive” in each case.
As to `CC(C)(C)NC(=O)[C@@H](c1cccnc1)N(C(=O)c1ccco1)c1ccc(C(C)(C)C)cc1`, the Potency result in [1], in test [2], in [3], in [4] and in test [6] was “inactive” in each case.
As to `C=C(CCC1=C(C)[C@H]2[C@H](CC3[C@@H]4CC=C5C[C@@H](O)C[C@@H](O)[C@]5(C)C4[C@H](O)C[C@@]32C)O1)CO[C@@H]1O[C@H](CO)[C@@H](O)[C@H](O)[C@H]1O` (some centres not stated), the Potency entry in test [1], in [2], in [3], in [4], in [5] and in test [6] was “inactive” throughout.
As for `Cc1oc2ccccc2c1CNC(=O)NCc1cccs1`, the Potency entry in test [1], in [2], in [3], in test [4] and in test [6] was “inactive” each time.
In the case of `OC[C@H]1O[C@@H](OC[C@H]2O[C@@H](OC/C=C/c3ccccc3)[C@H](O)[C@@H](O)[C@@H]2O)[C@@H](O)[C@@H]1O`, the Potency entry in [1], in test [2], in test [3], in test [5] and in test [6] was “inactive” throughout. Besides, the Potency in [4] is 10.3 µM (active). Moreover, the result in test [7], in test [8] and in test [9] was inactive.
Regarding `O=C(Nc1nc2ccccc2n1CCc1ccccc1)c1ccccc1`, the Potency result in test [1], in [2], in [3], in test [4], in [5] and in [6] was “inactive” each time.
`CC(C)=CCC/C(C)=C/CC/C(C)=C/COC1OC(COC2OCC(OC3OCC(O)C(O)C3O)C(O)C2O)C(O)C(OC2OC(C)C(OC3OC(C)C(OC4OCC(OC5OC(C)C(O)C(O)C5O)C(O)C4O)C(O)C3O)C(O)C2O)C1O` (configuration not stated): the figures for the activity, negative = inhibition in [1] and in test [5] were 1.32% [at 9.52 µM] and -0.192% [at 11.6 µM], respectively. Also, in [2], the activity change, negative = inhibition is 4.38% [at 9.73 µM]. In addition, the outcome in test [3] was “inactive [at 11.6 µM]”. For the same molecule, in test [4], the activity change, negative = thiol reactive was 139% [at 11.5 µM]. The redox activity (% of DA3003) in [6] was 11.7% [at 11.5 µM].
Turning to `CC(=O)c1c(O)cc(O[C@@H]2O[C@H](CO)[C@@H](O)[C@H](O)[C@H]2O)cc1O`, the Potency result in test [1], in test [2], in test [3], in test [5] and in [6] was “inactive” throughout. For the same molecule, the Potency in [4] was 4.14 µM (active).
`OC[C@H]1O[C@@H](Oc2ccccc2)[C@H](O)[C@@H](O)[C@@H]1O`: the Potency entry in test [1], in test [2], in test [3], in [5] and in test [6] was “inactive” each time. Further, in [4], the Potency is 21.2 µM (active).
Consider `CC(=O)N1CCc2ccc(O)c(OC3OC(COC4OCC(O)(CO)C4O)C(O)C(O)C3O)c2C1Cc1ccc(O)cc1` (configuration not stated), for which the Potency result in [1], in test [2], in test [3], in test [4], in test [5] and in test [6] was “inactive” each time.
As to `CC(C)=CCCC1(C)C=Cc2c(c(C)cc3c2[nH]c2ccccc23)O1` (configuration not stated), the Potency result in test [1], in test [2], in [3], in test [5] and in test [6] was “inactive” throughout. Also, in test [4], the Potency is 2.93 µM (active).
On to `C/C(=C\C=C\C(C)C1CCC2(C)C3CCC4C(C)(C)C(=O)CCC45CC35CCC12C)C(=O)O` (configuration not stated), for which the Potency result in test [1], in test [2], in [3], in test [4], in [5] and in [6] was “inactive” each time.
Regarding `C[C@@]12CC[C@@H]3[C@@](CC[C@H]4[C@@]3(C)CCC[C@@]4(C)C(=O)O)(CC1=O)C2`, the Potency entry in [1], in [2], in test [3], in [4], in test [5] and in test [6] was “inactive” throughout. Further, in test [8], the molecule was called inactive.
`C=C1C(=O)O[C@@H]2[C@H]1CCC(C)=C1CCC(=O)O[C@]12C`: the Potency entry in [1], in test [2], in test [3], in test [5] and in test [6] was “inactive” each time. In addition, in test [4], the Potency was 18.9 µM (active).

These data come from PubChem BioAssay (NCATS).
